# Measured values as given in PubChem BioAssay (Tox21).
# Values without a mark were called inactive. Inconclusive results are not listed. Where a call stands in place of a potency, no number is given. Calls of active or inactive are those of the source. Calls come from the whole dose curve.
# Assays:
# [1] = target: Acetylcholinesterase (Homo sapiens) (UniProt P22303); assay: Acetylcholinesterase (AChE) small molecule antagonists: colormetric cell-based qHTS assay (AID 1347395); settings: SH-SY5Y cells AChE activity, colorimetric (Ellman); series mostly up to 115 µM; note: nearly all actives have a fitted effect of over 30% in size; note: potency is the fitted concentration of half-maximal effect
# In short: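 In this cell-based qHTS, attached SH-SY5Y cells were treated with test chemicals for 30 min, after which acetylthiocholine hydrolysis was followed by DTNB colour development over 90 min at 37 C.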
# [2] = target: Acetylcholinesterase (Homo sapiens) (UniProt P22303); assay: Acetylcholinesterase (AChE) small molecule antagonists: fluorescence cell-based qHTS assay (AID 1347398); settings: SH-SY5Y cells; Potency: AChE activity; outcome: AChE activity; series mostly up to 115 µM; note: nearly all actives have a fitted effect of over 50% in size; note: potency is the fitted concentration of half-maximal effect
# In short: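 Human SH-SY5Y cells were plated overnight at 37 C, exposed to compound for 30 min at 37 C, 5% CO2, then given acetylthiocholine plus Thiolite Green for 40 min at room temperature; thiocholine fluorescence (Ex/Em 490/520 nm) reports endogenous AChE activity.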
# [3] = target: Acetylcholinesterase (Homo sapiens) (UniProt P22303); assay: Acetylcholinesterase (AChE) small molecule antagonists: enzyme-based qHTS assay (AID 1347397); settings: Potency: AChE enzyme activity inhibition; outcome: AChE enzyme activity inhibition; series mostly up to 115 µM; note: nearly all actives have a fitted effect of over 55% in size; note: potency is the fitted concentration of half-maximal effect
# In short: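 Recombinant human AChE, dispensed at 50 mU/mL, was preincubated with Tox21 10K compounds or DMSO vehicle for 30 min at room temperature. DTNB plus acetylthiocholine was then added, and thiocholine was measured colorimetrically after a further 10 min.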
# [4] = target: Acetylcholinesterase (Homo sapiens) (UniProt P22303); assay: Acetylcholinesterase (AChE) small molecule antagonists: enzyme-based qHTS assay with human liver microsomes (AID 1347399); settings: Potency: qHTS inhibition; outcome: qHTS inhibition; series mostly up to 115 µM; note: nearly all actives have a fitted effect of over 60% in size
# In short: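 Recombinant human AChE (50 mU/mL in the enzyme mix) and human liver microsomes (0.25 mg/mL final) were preincubated with compound and NADPH (0.25 mg/mL final) for 30 min at 37 C. Acetylthiocholine/DTNB was then added; thiocholine was read colorimetrically after 10 min at room temperature.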
# Acetylcholinesterase (Homo sapiens), sequence (P22303 whole entry, looked up): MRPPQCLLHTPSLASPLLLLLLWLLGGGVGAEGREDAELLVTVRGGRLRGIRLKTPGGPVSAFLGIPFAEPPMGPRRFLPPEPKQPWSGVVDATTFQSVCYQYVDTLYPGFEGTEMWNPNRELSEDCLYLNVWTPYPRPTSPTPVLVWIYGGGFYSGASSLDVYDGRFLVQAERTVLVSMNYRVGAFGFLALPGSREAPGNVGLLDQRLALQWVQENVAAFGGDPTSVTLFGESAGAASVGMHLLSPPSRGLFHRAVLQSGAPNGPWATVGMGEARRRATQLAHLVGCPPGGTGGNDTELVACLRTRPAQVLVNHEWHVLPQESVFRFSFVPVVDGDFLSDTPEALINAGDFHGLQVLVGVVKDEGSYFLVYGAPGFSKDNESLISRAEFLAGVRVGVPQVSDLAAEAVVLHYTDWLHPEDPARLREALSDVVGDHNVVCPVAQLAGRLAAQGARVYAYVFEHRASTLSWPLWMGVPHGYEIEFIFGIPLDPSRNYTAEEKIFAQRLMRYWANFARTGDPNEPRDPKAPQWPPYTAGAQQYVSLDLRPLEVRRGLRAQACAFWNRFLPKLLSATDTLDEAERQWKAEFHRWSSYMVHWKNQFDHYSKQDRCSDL
smiles,measurement,setting,value
O=C(O)c1c(O)c(-c2ccccc2)nc2ccccc12,Potency,[1],inactive
same,Potency,[2],inactive
N=C1N=C(N)c2ccccc21,Potency,[1],inactive
same,Potency,[3],inactive
same,Potency,[4],inactive
CCOc1ccccc1N,Potency,[1],inactive
same,Potency,[2],inactive
same,Potency,[4],inactive
Cc1cccc(N(C)C)c1,Potency,[1],inactive
same,Potency,[2],inactive
same,Potency,[4],inactive
CCOC(=O)c1ccc(C#Cc2ccc3c(c2)C(C)(C)CCS3)nc1,Potency,[1],inactive
same,Potency,[3],inactive
same,Potency,[4],inactive
CCCCCCCCOC(=O)c1cc(O)c(O)c(O)c1,Potency,[1],inactive
same,Potency,[2],inactive
same,Potency,[4],inactive
CC(C)(C)C(=O)O,Potency,[1],inactive
same,Potency,[3],inactive
same,Potency,[4],inactive
CCN(CC)c1ccc2c(-c3ccccc3C(=O)O)c3ccc(=[N+](CC)CC)cc-3oc2c1,Potency,[1],inactive
same,Potency,[3],inactive
same,Potency,[4],inactive
Cc1c(C)n(Cc2ccccc2)c2ccc(C(=O)OCCN(C)C)cc12,Potency,[1],inactive
same,Potency,[2],13.8 µM (active)
same,Potency,[4],inactive
C[C@H](CN1CCCC1)C(=O)c1ccc(C(F)(F)F)cc1,Potency,[1],inactive
same,Potency,[3],inactive
same,Potency,[4],inactive
COc1ccc(CCC(=O)c2c(O)cc(O[C@@H]3O[C@H](CO)[C@@H](O)[C@H](O)[C@H]3O[C@@H]3O[C@@H](C)[C@H](O)[C@@H](O)[C@H]3O)cc2O)cc1O,Potency,[1],inactive
same,Potency,[2],inactive
same,Potency,[4],inactive
COc1cc(C)ccc1C(C)C,Potency,[1],inactive
same,Potency,[3],inactive
same,Potency,[4],inactive
Cc1ccc(C(C)c2ccc(C)c(C)c2)cc1C,Potency,[1],inactive
same,Potency,[3],inactive
same,Potency,[4],inactive
C[n+]1cc2c3c(ccc2c2ccc4cc5c(cc4c21)OCO5)OCO3,Potency,[1],10.7 µM (active)
same,Potency,[3],16.9 µM (active)
same,"activity change, negative = inhibition",[4],-3.24% [at 23.6 µM]
CCOc1ccc2nc3cc(N)ccc3c(N)c2c1,Potency,[1],17.4 µM (active)
same,Potency,[2],13.8 µM (active)
CN(C[C@@H](CC[N+]12CCC(C3CCCCC3)(CC1)CC2)c1ccc(Cl)c(Cl)c1)C(=O)c1cc(C(F)(F)F)cc(C(F)(F)F)c1,outcome,[1],inactive
same,Potency,[3],7.96 µM (active)
same,outcome,[4],inactive
c1ccc(C(O[C@@H]2CCCN(CCc3ccc4c(c3)OCO4)C2)c2ccccc2)cc1,Potency,[1],inactive
same,Potency,[3],inactive
same,Potency,[4],inactive
CC(=O)OC1C2(C)CCC(C2)C1(C)C (centres undefined),Potency,[1],inactive
same,Potency,[2],inactive
same,Potency,[4],inactive
Cc1ccc(O)c(N)c1,Potency,[1],inactive
same,Potency,[3],inactive
same,Potency,[4],inactive
O=C(CCN1CCC(c2ccccc2)C1)c1ccc2c(c1)OCCO2 (centres undefined),Potency,[1],30.9 µM (active)
same,Potency,[3],inactive
same,Potency,[4],inactive
COc1cc(C(C)=O)ccc1OCCCN1CCC(c2noc3cc(F)ccc23)CC1,Potency,[1],19.5 µM (active)
same,Potency,[3],inactive
same,Potency,[4],inactive
CC(C)(O)C(=O)O,Potency,[1],inactive
same,Potency,[2],inactive
same,Potency,[4],inactive
CN1C(=O)OC(C)(C)C1=O,Potency,[1],inactive
same,Potency,[3],inactive
same,Potency,[4],inactive
CNCC(O)c1ccc(O)c(O)c1 (centres undefined),outcome,[1],inactive
same,outcome,[3],inactive
same,outcome,[4],inactive
CCN1/C(=C/C=C/c2sc3ccccc3[n+]2CC)Sc2ccccc21,Potency,[1],10.7 µM (active)
same,Potency,[2],6.74 µM (active)
same,"activity change, negative = inhibition",[4],4.36% [at 23.6 µM]
CC(C)C(=O)OCC(C)(C)C(O)C(C)C (centres undefined),Potency,[1],inactive
same,Potency,[2],inactive
same,Potency,[4],inactive
CCCCCCC1(C)CCC(=O)O1 (centres undefined),Potency,[1],inactive
same,Potency,[2],inactive
same,Potency,[4],inactive
CCOC(=O)c1ccccc1C(=C1C=C(Br)C(=O)C(Br)=C1)c1cc(Br)c(O)c(Br)c1,Potency,[1],inactive
same,Potency,[2],inactive
same,Potency,[4],inactive
COc1cc2nc(N3CCN(C(=O)C4CCCO4)CC3)nc(N)c2cc1OC (centres undefined),Potency,[1],27.5 µM (active)
same,Potency,[2],12.3 µM (active)
same,Potency,[4],inactive
Cc1nc2ccccn2c(=O)c1CCN1CCC(C(=O)c2ccc(F)cc2)CC1,Potency,[1],24.5 µM (active)
same,Potency,[2],7.76 µM (active)
same,Potency,[4],inactive
CCc1cccc(C)c1,Potency,[1],inactive
same,Potency,[2],inactive
same,Potency,[4],inactive
CCCCCCCCCOC(=O)c1ccccc1C(=O)OCCCCCCCCC,Potency,[1],inactive
same,Potency,[2],inactive
same,Potency,[4],inactive
COC(=O)Nc1nc2ccc(C(=O)c3ccccc3)cc2[nH]1,Potency,[1],inactive
same,Potency,[2],inactive
same,Potency,[4],inactive
CN1CCN(c2ccccc2/C=C2\SCCN(c3ccc(Cl)c(Cl)c3)C2=O)CC1,Potency,[1],inactive
same,Potency,[2],39.9 µM (active)
same,Potency,[4],inactive
CC(C)=CCC[C@H](C)CCO,Potency,[1],inactive
same,Potency,[2],inactive
same,Potency,[4],inactive
Cc1nc2n(c(=O)c1CCN1CCC(C(=O)c3ccc(F)cc3)CC1)CCS2,Potency,[1],13.8 µM (active)
same,Potency,[2],9.77 µM (active)
same,Potency,[4],inactive
CCCC(c1cc(C(C)(C)C)c(O)cc1C)c1cc(C(C)(C)C)c(O)cc1C,Potency,[1],inactive
same,Potency,[2],inactive
same,Potency,[4],inactive
O=C(Nc1ccc(Cl)c(Cl)c1)c1cc(Cl)cc(Cl)c1O,Potency,[1],inactive
same,Potency,[2],inactive
same,Potency,[4],inactive
[Ca+2],Potency,[1],inactive
same,Potency,[2],inactive
same,Potency,[4],inactive
CC(=O)CC(c1ccc([N+](=O)[O-])cc1)c1c(O)c2ccccc2oc1=O (centres undefined),Potency,[1],inactive
same,Potency,[2],inactive
same,Potency,[4],inactive
COc1ccc(N=Nc2cc(C)c(N=Nc3ccc(S(=O)(=O)O)cc3)cc2OC)cc1,Potency,[1],inactive
same,Potency,[2],inactive
same,Potency,[4],inactive
CCCCC(=O)O[C@]1(C(=O)CO)[C@H](C)C[C@H]2[C@@H]3CCC4=CC(=O)C=C[C@]4(C)[C@@]3(F)[C@@H](O)C[C@@]21C,Potency,[1],inactive
same,Potency,[2],inactive
same,Potency,[4],inactive
